This passage reports growth inhibition, inhibition and outcome results from PubChem BioAssay.

The nature of assay [1]: antimalarial activity against Dd2 strain (AID 2302;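 active = growth inhibition above 50% at the single 2 µM test dose, taken to imply half-maximal potency below 2 µM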;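 also: 0% = DMSO untreated growth and 100% = chloroquine plus artemisinin killed control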). The following applies: P. falciparum Dd2 in RBCs, LDH growth readout, 72 h; at 2 µM; stronger effect = higher value.
Assay [2] can be described thus: human hepatoma cell viability loss – ATP luminescence, cytotoxicity control for P. falciparum antimalarial project, primary screen (AID 2303;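 active = inhibition above 50%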;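 also: 0% = DMSO wells and 100% = digitonin-killed cells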). The following applies: HepG2 viability, 24-48 h, at 10 µM, stronger effect = higher value.
Assay [3] has as its target L-lactate dehydrogenase (Plasmodium falciparum (isolate CDC / Honduras)) (UniProt Q27743). The experiment in a line: PfLDH activity inhibition – cell lysate, 3D7 strain, counter-screen for P. falciparum growth inhibition project (AID 2304).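 Also: 0% = vehicle and 100% = reference inhibitor.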 The following applies: P. falciparum 3D7 crude extract, LDH APAD/NBT absorbance; at 2 µM; stronger effect = higher value. On the technique in general: The purpose of a counterscreen is to sort out artefacts and off-target activity.

Assay [4] in a line: inhibition of 3D7 malaria parasite growth – strain 3D7 (AID 2306).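 Also: 0% = DMSO wells and 100% = chloroquine plus artemisinin control wells.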 The following applies: P. falciparum 3D7 erythrocytic growth, LDH absorbance, 72 h; at 2 µM; stronger effect = higher value.
In assay [5] the target is Calcium-dependent protein kinase 1 (Plasmodium falciparum (isolate 3D7)) (UniProt P62344). The experiment in a line: PfCDPK1 kinase inhibitors, biochemical, TCAMS library (AID 1159585; cut-off not given, nearly all actives have IC50 up to about 0.98 µM;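 also: inhibitors leave more ATP so luminescence rises with inhibition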). The following applies: recombinant PfCDPK1, Kinase-Glo ATP depletion luminescence. In general terms: Kinase-Glo reads ATP consumption through a luciferase reaction.
Calcium-dependent protein kinase 1 (Plasmodium falciparum (isolate 3D7)), sequence (P62344 whole entry, looked up): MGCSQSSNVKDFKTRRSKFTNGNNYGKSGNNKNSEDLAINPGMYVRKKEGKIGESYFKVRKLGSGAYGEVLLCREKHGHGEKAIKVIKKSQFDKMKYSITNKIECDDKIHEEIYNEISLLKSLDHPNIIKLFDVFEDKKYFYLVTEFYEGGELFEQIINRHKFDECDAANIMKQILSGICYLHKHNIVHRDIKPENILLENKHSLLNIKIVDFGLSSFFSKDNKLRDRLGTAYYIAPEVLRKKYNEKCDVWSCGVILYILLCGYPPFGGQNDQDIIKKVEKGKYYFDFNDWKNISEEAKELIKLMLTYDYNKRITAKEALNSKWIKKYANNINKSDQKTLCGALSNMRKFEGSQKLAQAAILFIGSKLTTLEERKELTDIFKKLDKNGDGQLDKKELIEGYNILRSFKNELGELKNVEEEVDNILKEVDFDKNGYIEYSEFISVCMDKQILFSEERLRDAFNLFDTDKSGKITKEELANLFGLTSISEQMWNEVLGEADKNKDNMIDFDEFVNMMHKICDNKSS
For assay [6], the target named is Plasmodium falciparum protein kinase 6 (PK6, PF3D7_1337100) (UniProt Q8IDW1). The experiment in a line: PfPK6 kinase inhibitors, biochemical, TCAMS library (AID 1159586). The following applies: recombinant PfPK6, Kinase-Glo ATP depletion luminescence.
Plasmodium falciparum protein kinase 6 (PK6, PF3D7_1337100), sequence (Q8IDW1 1-305): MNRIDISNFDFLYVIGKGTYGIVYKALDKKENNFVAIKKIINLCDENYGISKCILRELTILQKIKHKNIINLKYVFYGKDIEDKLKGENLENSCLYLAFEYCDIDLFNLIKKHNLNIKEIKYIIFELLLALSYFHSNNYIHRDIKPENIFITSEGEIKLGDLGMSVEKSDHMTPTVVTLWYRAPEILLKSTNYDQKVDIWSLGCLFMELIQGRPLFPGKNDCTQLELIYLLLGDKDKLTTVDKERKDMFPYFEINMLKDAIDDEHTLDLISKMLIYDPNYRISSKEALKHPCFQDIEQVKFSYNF
In assay [7] the target is Protein kinase 7 (PK7), Plasmodium falciparum 3D7 (PF3D7_0213400) (UniProt Q7YTF7). The experiment in a line: inhibition of Plasmodium PK7 catalytic activity – biochemical, TCAMS antimalarial set, Kinase-Glo luminescence (AID 1159587). The following applies: recombinant PfPK7, Kinase-Glo ATP depletion luminescence.
Protein kinase 7 (PK7), Plasmodium falciparum 3D7 (PF3D7_0213400), sequence (Q7YTF7 1-343): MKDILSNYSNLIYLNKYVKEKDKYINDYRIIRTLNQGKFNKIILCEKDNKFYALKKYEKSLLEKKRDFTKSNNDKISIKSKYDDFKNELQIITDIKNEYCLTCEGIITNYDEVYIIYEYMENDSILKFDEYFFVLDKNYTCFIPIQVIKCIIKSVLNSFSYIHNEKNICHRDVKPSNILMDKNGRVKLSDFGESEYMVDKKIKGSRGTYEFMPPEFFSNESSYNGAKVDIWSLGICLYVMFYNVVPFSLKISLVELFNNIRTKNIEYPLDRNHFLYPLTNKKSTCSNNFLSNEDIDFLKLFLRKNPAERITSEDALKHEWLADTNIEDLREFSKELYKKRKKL
Assay [8] concerns the target Calcium-dependent protein kinase 4 (Plasmodium falciparum (isolate 3D7)) (UniProt Q8IBS5). Nature of the assay: PfCDPK4 kinase inhibitors, biochemical, TCAMS library (AID 1159588; cut-off not given, nearly all actives have IC50 up to about 0.91 µM). The following applies: recombinant PfCDPK4, Kinase-Glo ATP depletion luminescence.

Values joined by “and” are separate entries in the source; they are usually repeats but may differ in a detail not shown here. Equal values may be shown once. For some assays here: Results with a measured potency or affinity are listed apart. More than one record can exist for a structure, and the calls need not agree. Active and inactive are the calls of the source. Unless noted, no rule for the calls is given here.

L-lactate dehydrogenase (Plasmodium falciparum (isolate CDC / Honduras)), sequence (Q27743 whole entry, looked up): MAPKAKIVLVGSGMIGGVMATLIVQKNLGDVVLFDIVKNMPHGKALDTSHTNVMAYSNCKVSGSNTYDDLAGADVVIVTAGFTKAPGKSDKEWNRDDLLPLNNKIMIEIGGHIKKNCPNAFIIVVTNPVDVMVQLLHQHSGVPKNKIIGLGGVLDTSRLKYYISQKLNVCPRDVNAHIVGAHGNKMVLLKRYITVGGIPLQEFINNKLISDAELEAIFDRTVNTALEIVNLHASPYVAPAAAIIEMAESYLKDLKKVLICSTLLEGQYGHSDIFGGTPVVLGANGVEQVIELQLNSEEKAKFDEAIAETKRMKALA
Calcium-dependent protein kinase 4 (Plasmodium falciparum (isolate 3D7)), sequence (Q8IBS5 whole entry, looked up): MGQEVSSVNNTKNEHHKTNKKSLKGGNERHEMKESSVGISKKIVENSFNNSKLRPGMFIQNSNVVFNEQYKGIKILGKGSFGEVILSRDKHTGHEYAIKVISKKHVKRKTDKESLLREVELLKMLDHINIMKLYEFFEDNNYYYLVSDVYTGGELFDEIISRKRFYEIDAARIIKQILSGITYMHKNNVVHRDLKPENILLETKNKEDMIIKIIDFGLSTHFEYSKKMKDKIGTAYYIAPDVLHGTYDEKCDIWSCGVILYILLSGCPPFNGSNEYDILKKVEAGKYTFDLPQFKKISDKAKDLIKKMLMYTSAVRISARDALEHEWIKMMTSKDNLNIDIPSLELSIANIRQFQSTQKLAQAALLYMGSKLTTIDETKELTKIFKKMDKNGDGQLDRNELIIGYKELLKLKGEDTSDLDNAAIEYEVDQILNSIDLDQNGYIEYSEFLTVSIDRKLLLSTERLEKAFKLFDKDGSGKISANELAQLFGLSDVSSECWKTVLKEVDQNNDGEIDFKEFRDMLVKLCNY

As a reminder, the inhibition is the drop in the measured response relative to a control, in per cent. Consider `Cc1cccc(C(=O)Nc2ccnc(N(C)C3CCN(Cc4cccc(O)c4)CC3)c2)c1`, for which the growth inhibition in assay [1] is 62% (active); in assay [4] it was 89% (active). Further, the inhibition was 5% (inactive) in assay [2] and -1% (inactive) in assay [3]. Besides, the outcome in assay [5], in assay [6], in assay [7] and in assay [8] was inactive.

`O=C(NC1CCC(CN2CCC(c3c[nH]c4ccccc34)CC2)CC1)c1cc2cccc([N+](=O)[O-])c2[nH]1` (configuration not stated): the values for the growth inhibition in assay [1] and in assay [4] were 101% (active) and 103% (active), respectively. Moreover, the inhibition was 36% (inactive) in assay [2] and -1% (inactive) in assay [3]. For the same compound, the result in assay [5], in assay [6], in assay [7] and in assay [8] was inactive.

`O=C(/C=C/c1ccc(Cl)c(Cl)c1)N1CCC(CN2CCC(c3c(-c4ccc(F)cc4)[nH]c4ccccc34)CC2)CC1`: the growth inhibition in assay [1] is 98% (active); in assay [4] it was 101% (active). Moreover, the inhibition was 19% (inactive) in assay [2] and -3% (inactive) in assay [3]. Besides, the outcome in assay [5], in assay [6], in assay [7] and in assay [8] was inactive.

`CN1CC=C(c2c[nH]c3ccc(Sc4ccccc4)cc23)CC1`: the growth inhibition in assay [1] was 99% (active); in assay [4] it was 98% (active). The inhibition in assay [2] was 36% (inactive); in assay [3], -2% (inactive). Moreover, the outcome in assay [5], in assay [6], in assay [7] and in assay [8] was inactive.

`COc1ccc(-c2ccccc2)cc1NC(=S)NC1CCC(CN2CCC(c3c[nH]c4ccccc34)CC2)CC1` (configuration not stated): the growth inhibition in assay [1] is 98% (active) and 95% (active); in assay [4] it was 102% (active) and 100% (active). Besides, the inhibition is 51% (active) and 27% (inactive) in assay [2]; -7% (inactive) and -5% (inactive) in assay [3]. In addition, the result in assay [5], in assay [6], in assay [7] and in assay [8] was inactive.

Consider `CC(C)n1ncc2c(C(=O)Nc3ccc(C#N)c(Cl)c3)cc(C3CC3)nc21`, for which the growth inhibition was 15% (inactive) in assay [1] and 93% (active) in assay [4]. The figures for the inhibition in assay [2] and in assay [3] were 20% (inactive) and 2% (inactive), respectively. The result in assay [5], in assay [6], in assay [7] and in assay [8] was inactive.

On to `CC(C)/C(=C(/F)CN1C(=O)C(NC(=O)c2cc3ccccc3[nH]2)C(=O)N(c2ccccc2)c2ccccc21)c1ccccc1` (configuration not stated), for which the values for the growth inhibition in assay [1] and in assay [4] were 82% (active) and 98% (active), respectively. For the same compound, the figures for the inhibition in assay [2] and in assay [3] were 7% (inactive) and -2% (inactive), respectively. The outcome in assay [5], in assay [6], in assay [7] and in assay [8] was inactive.

For `CCc1ccc(CC(C)NCC(O)c2ccccc2)cc1` (configuration not stated), the growth inhibition is 77% (active) in assay [1] and 89% (active) in assay [4]. Besides, the figures for the inhibition in assay [2] and in assay [3] were -7% (inactive) and -3% (inactive), respectively. Besides, the result in assay [5], in assay [6], in assay [7] and in assay [8] was inactive.

As to `COC(=O)c1ccc(CC(C)NCC(O)c2cccc(C(F)(F)F)c2)cc1F` (configuration not stated), the results for the growth inhibition in assay [1] and in assay [4] were 47% (inactive) and 82% (active), respectively. Further, the inhibition was 1% (inactive) in assay [2] and 7% (inactive) in assay [3]. Moreover, the result in assay [5], in assay [6], in assay [7] and in assay [8] was inactive.

`O=C(/C=C/C=C/c1ccccc1)NC1CCC(CN2CCC(c3c[nH]c4ccccc34)CC2)CC1` (configuration not stated): the growth inhibition is 66% (active) in assay [1] and 100% (active) in assay [4]. The figures for the inhibition in assay [2] and in assay [3] were 49% (inactive) and 7% (inactive), respectively. Further, the outcome in assay [5], in assay [6], in assay [7] and in assay [8] was inactive.

Regarding `CN1CC[C@H](N(Cc2ccccc2F)c2ccc(C#N)c(Cl)c2)C1`, the growth inhibition in assay [1] was 68% (active); in assay [4], 88% (active). For the same compound, the inhibition was 18% (inactive) in assay [2] and -6% (inactive) in assay [3]. The outcome in assay [5], in assay [6], in assay [7] and in assay [8] was inactive.

`C[C@H](Cc1ccc(OCCCCCCOc2ccccc2)cc1)NC[C@H](O)c1cccc(Cl)c1`: the growth inhibition was 99% (active) in assay [1] and 93% (active) in assay [4]. For the same compound, the inhibition is 21% (inactive) in assay [2] and 7% (inactive) in assay [3]. Also, the result in assay [5], in assay [6], in assay [7] and in assay [8] was inactive.

`FC(F)(F)c1ccc(NC(=S)N2CCC(CN3CCC(c4c[nH]c5ccccc45)CC3)CC2)cc1`: the growth inhibition was 45% (inactive) in assay [1] and 100% (active) in assay [4]. Further, the results for the inhibition in assay [2] and in assay [3] were 35% (inactive) and -6% (inactive), respectively. The outcome in assay [5], in assay [6], in assay [7] and in assay [8] was inactive.

`O=C(NCc1ccc(S(=O)(=O)N2CCC(CN3CCC(c4c[nH]c5ccccc45)CC3)CC2)s1)c1ccccc1`: the growth inhibition is 21% (inactive) in assay [1] and 92% (active) in assay [4]. The inhibition in assay [2] is 32% (inactive); in assay [3] it was 5% (inactive). For the same compound, the result in assay [5], in assay [6], in assay [7] and in assay [8] was inactive.

For `Cc1cccc(C(=O)Nc2ccnc(N(C)C3CCN(CC(C)C)CC3)c2)c1`, the growth inhibition in assay [1] is 6% (inactive); in assay [4] it was 95% (active). Also, the inhibition is 10% (inactive) in assay [2] and -2% (inactive) in assay [3]. Further, the result in assay [5], in assay [6], in assay [7] and in assay [8] was inactive.

As to `CN(c1cc(NC(=O)c2cccs2)ccn1)C1CCN(Cc2cccc(F)c2)CC1`, the growth inhibition in assay [1] was 95% (active); in assay [4], 94% (active). Moreover, the values for the inhibition in assay [2] and in assay [3] were -1% (inactive) and 4% (inactive), respectively. In addition, the outcome in assay [5], in assay [6], in assay [7] and in assay [8] was inactive.

Regarding `CCCCCCCc1cc(=O)c2ccccc2[nH]1`, the growth inhibition in assay [1] was 94% (active); in assay [4], 96% (active). The inhibition was 5% (inactive) in assay [2] and 1% (inactive) in assay [3]. The result in assay [5], in assay [6], in assay [7] and in assay [8] was inactive.

Regarding `CSc1ccc(C[C@@H](C)NC[C@H](O)c2cccc(Cl)c2)cc1`, the growth inhibition in assay [1] is 96% (active); in assay [4], 97% (active). The inhibition in assay [2] was 8% (inactive); in assay [3], 2% (inactive). Besides, the outcome in assay [5], in assay [6], in assay [7] and in assay [8] was inactive.

In the case of `COc1cccc(CN2CCC(CCOC(c3ccccc3)c3ccc(Cl)cc3)CC2)c1O` (configuration not stated), the growth inhibition is 100% (active) in assay [1] and 99% (active) in assay [4]. Further, the inhibition in assay [2] is 22% (inactive); in assay [3] it was -2% (inactive). Also, the outcome in assay [5], in assay [6], in assay [7] and in assay [8] was inactive.
